Experimental data taken from the supplement of paper PMC8728848.
Many of the other results were omitted from the sample, so the strongest signals are more common in it than they were.

How the values were obtained:
Experiment in all cases: glycan array binding signal (z-score within array); higher = stronger binding
Settings in all cases: glycan notation: IUPAC condensed, linker removed
Fuc(a1-2)Gal(b1-4)Glc = biological target: Fuc(a1-2)Gal(b1-4)Glc
Outline: (§1)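 Arrays were curated from the Consortium for Functional Glycomics database, 3228 in total, and kept only where the protein sequence was available. Binding is expressed as a within-array Z-score. This score was averaged across arrays of the same protein sequence at different concentrations or buffers and across linkers, and negative values can be read as non-binding.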

[1] = biological target: Fuc(a1-2)Gal(b1-4)[Fuc(a1-3)]GlcNAc(b1-3)[Neu5Ac(a2-6)Gal(b1-4)GlcNAc(b1-6)]Gal(b1-4)Glc
Outline: as §1

[2] = biological target: Fuc(a1-2)Gal6S(b1-4)Glc6S
Outline: as §1

[3] = biological target: Fuc(a1-2)[GalNAc(a1-3)]Gal(b1-4)GlcNAc(b1-2)Man(a1-3)[Fuc(a1-2)[GalNAc(a1-3)]Gal(b1-4)GlcNAc(b1-2)Man(a1-6)]Man(b1-4)GlcNAc(b1-4)GlcNAc
Outline: as §1

[4] = biological target: Fuc(a1-3)[Gal(b1-4)]GlcNAc(b1-3)Gal(b1-4)[Fuc(a1-3)]GlcNAc(b1-3)Gal(b1-4)[Fuc(a1-3)]GlcNAc
Outline: as §1

[5] = biological target: Fuc(a1-3)[GalNAc(b1-4)]GlcNAc6S
Outline: as §1

[6] = biological target: Gal(a1-3)Gal(b1-3)[Fuc(a1-4)]GlcNAc(b1-2)Man(a1-3)[Gal(a1-3)Gal(b1-3)[Fuc(a1-4)]GlcNAc(b1-2)Man(a1-6)]Man(b1-4)GlcNAc(b1-4)GlcNAc
Outline: as §1

[7] = biological target: Gal(a1-3)Gal(b1-4)GlcNAc(b1-2)Man
Outline: as §1

[8] = biological target: Gal(a1-3)Gal(b1-4)GlcNAc(b1-3)GalNAc
Outline: as §1

[9] = biological target: Gal(a1-3)Gal(b1-4)GlcNAc(b1-6)GalNAc
Outline: as §1

Gal(b1-3)Gal = biological target: Gal(b1-3)Gal
Outline: as §1

Gal(b1-3)GalNAc = biological target: Gal(b1-3)GalNAc
Outline: as §1

[10] = biological target: Gal(b1-3)GalNAc(a1-3)[Fuc(a1-2)]Gal(b1-4)GlcNAc
Outline: as §1

[11] = biological target: Gal(b1-3)GlcNAc(a1-6)Gal(b1-4)GlcNAc
Outline: as §1

[12] = biological target: Gal(b1-3)GlcNAc(b1-3)Gal(b1-3)GlcNAc
Outline: as §1

[13] = biological target: Gal(b1-3)GlcNAc(b1-3)Gal(b1-4)GlcNAc(b1-2)[Gal(b1-3)GlcNAc(b1-3)Gal(b1-4)GlcNAc(b1-6)]Man(a1-6)[Gal(b1-3)GlcNAc(b1-3)Gal(b1-4)GlcNAc(b1-2)Man(a1-3)]Man(b1-4)GlcNAc(b1-4)[Fuc(a1-6)]GlcNAc
Outline: as §1

[14] = biological target: Gal(b1-3)[Neu5Ac(a2-6)]GlcNAc(b1-4)Gal(b1-4)Glc
Outline: as §1

[15] = biological target: Gal(b1-4)GlcNAc(b1-2)Man(a1-6)[Man(a1-3)]Man(b1-4)GlcNAc(b1-4)GlcNAc
Outline: as §1

[16] = biological target: Gal(b1-4)GlcNAc(b1-2)[Gal(b1-4)GlcNAc(b1-6)]Man(a1-6)[Gal(b1-4)GlcNAc(b1-2)Man(a1-3)]Man(b1-4)GlcNAc(b1-4)[Fuc(a1-6)]GlcNAc
Outline: as §1

[17] = biological target: Gal(b1-4)GlcNAc(b1-3)Gal(b1-4)Glc
Outline: as §1

[18] = biological target: Gal(b1-4)GlcNAc(b1-3)Gal(b1-4)GlcNAc(b1-2)[Gal(b1-4)GlcNAc(b1-3)Gal(b1-4)GlcNAc(b1-6)]Man(a1-6)[Gal(b1-4)GlcNAc(b1-3)Gal(b1-4)GlcNAc(b1-2)Man(a1-3)]Man(b1-4)GlcNAc(b1-4)GlcNAc
Outline: as §1

[19] = biological target: Gal(b1-4)GlcNAc(b1-3)Gal(b1-4)GlcNAc(b1-2)[Gal(b1-4)GlcNAc(b1-3)Gal(b1-4)GlcNAc(b1-6)]Man(a1-6)[Gal(b1-4)GlcNAc(b1-3)Gal(b1-4)GlcNAc(b1-2)Man(a1-3)]Man(b1-4)GlcNAc(b1-4)[Fuc(a1-6)]GlcNAc
Outline: as §1

[20] = biological target: Gal(b1-4)GlcNAc(b1-3)Gal(b1-4)GlcNAc(b1-3)Gal(b1-4)GlcNAc(b1-2)Man(a1-3)[Gal(b1-4)GlcNAc(b1-3)Gal(b1-4)GlcNAc(b1-3)Gal(b1-4)GlcNAc(b1-2)Man(a1-6)]Man(b1-4)GlcNAc(b1-4)GlcNAc
Outline: as §1

[21] = biological target: Gal(b1-4)GlcNAc(b1-3)Gal(b1-4)GlcNAc(b1-3)Gal(b1-4)GlcNAc(b1-3)Gal(b1-4)GlcNAc(b1-3)Gal(b1-4)GlcNAc(b1-2)[Gal(b1-4)GlcNAc(b1-3)Gal(b1-4)GlcNAc(b1-3)Gal(b1-4)GlcNAc(b1-3)Gal(b1-4)GlcNAc(b1-3)Gal(b1-4)GlcNAc(b1-6)]Man(a1-6)[Gal(b1-4)GlcNAc(b1-3)Gal(b1-4)GlcNAc(b1-3)Gal(b1-4)GlcNAc(b1-3)Gal(b1-4)GlcNAc(b1-3)Gal(b1-4)GlcNAc(b1-2)Man(a1-3)]Man(b1-4)GlcNAc(b1-4)[Fuc(a1-6)]GlcNAc
Outline: as §1

[22] = biological target: Gal(b1-4)GlcNAc(b1-3)GalNAc
Outline: as §1

[23] = biological target: Gal(b1-4)GlcNAc(b1-6)[Gal(b1-4)GlcNAc(b1-3)]GalNAc
Outline: as §1

Gal3S(b1-4)Glc = biological target: Gal3S(b1-4)Glc
Outline: as §1

Gal6S(b1-4)GlcNAc6S = biological target: Gal6S(b1-4)GlcNAc6S
Outline: as §1

GlcA(b1-3)Gal = biological target: GlcA(b1-3)Gal
Outline: as §1

[24] = biological target: GlcA3S(b1-3)Gal(b1-4)GlcNAc(b1-3)Gal(b1-4)Glc
Outline: as §1

[25] = biological target: GlcNAc(a1-4)Gal(b1-4)GlcNAc(b1-3)Gal(b1-4)[Fuc(a1-3)]GlcNAc(b1-3)Gal(b1-4)[Fuc(a1-3)]GlcNAc
Outline: as §1

[26] = biological target: GlcNAc(b1-2)[GlcNAc(b1-6)]Man(a1-6)[GlcNAc(b1-2)Man(a1-3)]Man(b1-4)GlcNAc(b1-4)GlcNAc
Outline: as §1

[27] = biological target: GlcNAc(b1-3)Gal(b1-3)GalNAc
Outline: as §1

[28] = biological target: GlcNAc(b1-3)Gal(b1-4)GlcNAc(b1-3)Gal(b1-4)GlcNAc(b1-3)Gal(b1-4)GlcNAc(b1-2)Man(a1-3)[GlcNAc(b1-3)Gal(b1-4)GlcNAc(b1-3)Gal(b1-4)GlcNAc(b1-3)Gal(b1-4)GlcNAc(b1-2)Man(a1-6)]Man(b1-4)GlcNAc(b1-4)GlcNAc
Outline: as §1

[29] = biological target: GlcNAc(b1-3)Gal(b1-4)GlcNAc(b1-3)Gal(b1-4)GlcNAc(b1-3)Gal(b1-4)GlcNAc(b1-2)[GlcNAc(b1-3)Gal(b1-4)GlcNAc(b1-3)Gal(b1-4)GlcNAc(b1-3)Gal(b1-4)GlcNAc(b1-6)]Man(a1-6)[GlcNAc(b1-3)Gal(b1-4)GlcNAc(b1-3)Gal(b1-4)GlcNAc(b1-3)Gal(b1-4)GlcNAc(b1-2)Man(a1-3)]Man(b1-4)GlcNAc(b1-4)[Fuc(a1-6)]GlcNAc
Outline: as §1

GlcNAc(b1-3)Man = biological target: GlcNAc(b1-3)Man
Outline: as §1

GlcNAc(b1-4)GlcNAc = biological target: GlcNAc(b1-4)GlcNAc
Outline: as §1

[30] = biological target: Kdn(a2-3)Gal(b1-4)[Fuc(a1-3)]GlcNAc
Outline: as §1

[31] = biological target: Man(a1-3)[Man(a1-6)]Man(a1-6)[Man(a1-3)]Man(b1-4)GlcNAc(b1-4)GlcNAc
Outline: as §1

[32] = biological target: Neu5Ac(a2-3)Gal(b1-4)GlcNAc(b1-3)Gal(b1-4)GlcNAc
Outline: as §1

[33] = biological target: Neu5Ac(a2-3)Gal(b1-4)GlcNAc(b1-3)Gal(b1-4)GlcNAc(b1-6)[Gal(b1-3)]GalNAc
Outline: as §1

[34] = biological target: Neu5Ac(a2-6)Gal(b1-4)GlcNAc(b1-2)[Neu5Ac(a2-6)Gal(b1-4)GlcNAc(b1-4)]Man(a1-3)[GlcNAc(b1-4)][Neu5Ac(a2-6)Gal(b1-4)GlcNAc(b1-2)[Neu5Ac(a2-6)Gal(b1-4)GlcNAc(b1-6)]Man(a1-6)]Man(b1-4)GlcNAc(b1-4)GlcNAc
Outline: as §1

[35] = biological target: Neu5Ac(a2-6)Gal(b1-4)GlcNAc(b1-3)Gal(b1-4)GlcNAc(b1-3)[Neu5Ac(a2-6)Gal(b1-4)GlcNAc(b1-3)Gal(b1-4)GlcNAc(b1-6)]GalNAc
Outline: as §1

[36] = biological target: Neu5Ac(a2-6)Gal(b1-4)GlcNAc(b1-6)GalNAc
Outline: as §1

[37] = biological target: Neu5Ac(a2-6)Gal(b1-4)GlcNAc6S
Outline: as §1

[38] = biological target: Neu5Ac(a2-8)Neu5Ac(a2-8)Neu5Ac(a2-3)[GalNAc(b1-4)]Gal(b1-4)Glc
Outline: as §1

[39] = biological target: Neu5Ac(a2-8)Neu5Ac(a2-8)Neu5Ac(a2-8)Neu5Ac(a2-3)[GalNAc(b1-4)]Gal(b1-4)Glc
Outline: as §1

[40] = biological target: Neu5Ac(a2-8)Neu5Gc(a2-3)Gal(b1-4)GlcNAc
Outline: as §1

B1: PX14351B-bth-512-36-512 (Bacteroides thetaiotaomicron) (protein)
chain: ASETQQWKTLEDTRSALMGVYGLTRAALADNNTHWICGDLRKGDFTVYKRSDLQAVSDNELNKPYDLLKKVSNWRRFYAVINAASVFMEKAPRTVELDRSYSEQNLKYDIAQVRALRAFAYFYMVRIWGDVPLVTYSYDNGTFPSMPRTDAQTVLSYAKAELLTAIEDLPYQYGTQTNLYYGSYGAQWQGKLFNKLSAYSVLAHICAWQGNYAEAETYSAFIIDHASEINAKYTSIADLTSETGLFYSNASVKGSRILGFNFAHNDNEATQSGHLEQLTLAYPLVQKSYPEIYISKDSLFSIFTNFDDLRFGIIDTIKYSSYYVQNLNEETPVFSKIKIIQDGSAKDNDFGVFGSSIVFTRLEDITLLRAEALCALNRSTEAVSYLNMIRTNRGLREVSFKKDFGNNRESLIAEIFEERRRELMGEGWRWYDLVRRQKLMKDNEAFLRLISSGGIYWPVSEDIITANSQIEQNEFWK
glycan array binding signal (z-score) (Fuc(a1-2)Gal(b1-4)Glc): -0.31 | glycan array binding signal (z-score) [1]: -0.143 | glycan array binding signal (z-score) [2]: -0.262 | glycan array binding signal (z-score) [3]: 1.76 | glycan array binding signal (z-score) [4]: 0.19 | glycan array binding signal (z-score) [5]: -0.185 | glycan array binding signal (z-score) [6]: 17.9 | glycan array binding signal (z-score) [7]: -0.075 | glycan array binding signal (z-score) [8]: 0.527 | glycan array binding signal (z-score) [9]: -0.314 | glycan array binding signal (z-score) (Gal(b1-3)Gal): -0.39 | glycan array binding signal (z-score) (Gal(b1-3)GalNAc): -0.25 | glycan array binding signal (z-score) [10]: 0.364 | glycan array binding signal (z-score) [11]: 0.113 | glycan array binding signal (z-score) [12]: -0.074 | glycan array binding signal (z-score) [13]: 9.18 | glycan array binding signal (z-score) [14]: -0.273 | glycan array binding signal (z-score) [15]: -0.288 | glycan array binding signal (z-score) [16]: 2.5 | glycan array binding signal (z-score) [17]: -0.34 | glycan array binding signal (z-score) [18]: 0.755 | glycan array binding signal (z-score) [19]: 2.73 | glycan array binding signal (z-score) [20]: 3.44 | glycan array binding signal (z-score) [21]: 2.11 | glycan array binding signal (z-score) [22]: -0.256 | glycan array binding signal (z-score) [23]: 1.91 | glycan array binding signal (z-score) (Gal3S(b1-4)Glc): -0.16 | glycan array binding signal (z-score) (Gal6S(b1-4)GlcNAc6S): -0.34 | glycan array binding signal (z-score) (GlcA(b1-3)Gal): -0.428 | glycan array binding signal (z-score) [24]: -0.114 | glycan array binding signal (z-score) [25]: -0.049 | glycan array binding signal (z-score) [26]: -0.115 | glycan array binding signal (z-score) [27]: -0.128 | glycan array binding signal (z-score) [28]: -0.068 | glycan array binding signal (z-score) [29]: 0.033 | glycan array binding signal (z-score) (GlcNAc(b1-3)Man): -0.006 | glycan array binding signal (z-score) (GlcNAc(b1-4)GlcNAc): -0.165 | glycan array binding signal (z-score) [30]: -0.287 | glycan array binding signal (z-score) [31]: -0.271 | glycan array binding signal (z-score) [32]: -0.265 | glycan array binding signal (z-score) [33]: 0.652 | glycan array binding signal (z-score) [34]: 0.217 | glycan array binding signal (z-score) [35]: -0.33 | glycan array binding signal (z-score) [36]: 0.191 | glycan array binding signal (z-score) [37]: -0.355 | glycan array binding signal (z-score) [38]: -0.362 | glycan array binding signal (z-score) [39]: 1.91 | glycan array binding signal (z-score) [40]: 4.31
